# Assay outcomes: PubChem, several laboratories
# This is a sample that favours compounds with a hit; in the whole collection about 3.6% have one here.
# A3G deaminase – inhibitors of human APOBEC3G DNA deaminase; Q9HC16; recombinant A3G, ssDNA deamination FAM/TAMRA fluorescence; inhibition, % at 20 µM; hit rate 0.28% among 330,000; AID 493012;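 active = inhibition of at least 40% at 20 µM, with no more than 30% in the related APOBEC3A deaminase screen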;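 also: plate controls were DMSO wells with A3G for no effect and wells lacking A3G enzyme for full effect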
# PHOSPHO1 inh – PHOSPHO1 (human) inhibition. AID 1565. recombinant PHOSPHO1, absorbance phosphatase assay. inhibition, % at 13.3 µM. hit rate 1.1% among 290,000; in the data active = inhibition above about 60%
# Target sequence (Q8TCT1 whole entry, looked up): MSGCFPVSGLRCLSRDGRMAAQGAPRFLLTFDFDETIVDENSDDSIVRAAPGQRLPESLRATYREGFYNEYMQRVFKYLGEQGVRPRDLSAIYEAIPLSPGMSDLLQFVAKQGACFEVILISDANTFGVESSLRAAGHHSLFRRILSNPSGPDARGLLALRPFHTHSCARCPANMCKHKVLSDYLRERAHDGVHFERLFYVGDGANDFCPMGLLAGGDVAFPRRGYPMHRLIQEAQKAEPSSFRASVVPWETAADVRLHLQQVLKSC
# Wnt bcat act – activates Wnt/beta-catenin signaling in a reporter cell assay; activator, plate reader; activation, % at 9.35 µM; hit rate 1.2% among 300,000; AID 743398; in the data active = activation above about 30%, passing the limit was not always enough; inconclusive = no clear call, values can overlap the other calls;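 also: 0% = neutral control wells and 100% = positive control wells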
# esBAF inh – SWI/SNF esBAF complex inhibition. mouse ES cells, Bmi1-luciferase knock-in reporter, 24 h; 100% = twice the neutral-well signal. reporter increase, % at 12.5 µM. hit rate 2% among 350,000. AID 602393; in the data active = activation above about 40%; inconclusive = no clear call, values can overlap the other calls;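 also: 0% = median of the plate's neutral control wells and 100% = double that signal; a rise in the Bmi1 reporter signal indicates esBAF inhibition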
# A3A deaminase – human APOBEC3A DNA deaminase inhibition. recombinant A3A, FAM/TAMRA ssDNA deamination fluorescence. inhibition, % at 20 µM. hit rate 0.41% among 330,000;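 active = at least 40% inhibition at 20 µM here, with at most 30% in a related deaminase screen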;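 also: plate controls were A3A with DMSO for no effect and wells lacking A3A enzyme for full effect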
# Target sequence (P31941 whole entry, looked up): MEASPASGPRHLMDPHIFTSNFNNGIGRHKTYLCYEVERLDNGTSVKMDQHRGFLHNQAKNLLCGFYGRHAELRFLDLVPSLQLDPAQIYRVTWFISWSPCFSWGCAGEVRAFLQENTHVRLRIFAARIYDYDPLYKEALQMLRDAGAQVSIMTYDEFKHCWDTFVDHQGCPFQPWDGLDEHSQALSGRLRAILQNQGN
# MITF act – activators of MITF-driven TRPM1 promoter activity in SK-MEL-5 cells | SK-MEL-5 TRPM1-promoter luciferase, 24 h; % of positive control, neutral wells = 0 | activation, % at 12.5 µM | hit rate 0.75% among 300,000 | AID 588334;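 active = mean activation of at least 80% with every replicate also reaching 80%; inconclusive = mean reaches 80% but some replicate falls short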;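 also: 0% = neutral control wells and 100% = parthenolide positive control wells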
# * hit, by the source's call; ? = inconclusive; . = no result given.
SMILES,A3G deaminase,PHOSPHO1 inh,Wnt bcat act,esBAF inh,A3A deaminase,MITF act
O=C(Nc1ccccc1)N1CCCCN2[C@@H](CO)[C@H](c3ccc(Br)cc3)[C@@H]2C1,.,.,.,1.9,.,.
COCC#Cc1cnc2c(c1)C(=O)N([C@H](C)CO)C[C@H](C)[C@@H](CN(C)C(=O)c1ccc3c(c1)OCO3)O2,.,.,.,0.5,.,.
COc1ccc(N2C(=O)[C@@H]3Cc4ccccc4CN3C2=O)cc1,-3.4,-7.5,-1.4,0.8,1.6,10.9
CC(=O)c1c(C)[nH]c(C(=O)Nc2ccc(C)cc2Br)c1C,-4.7,11.0,26.5,85.8*,-2.9,?
COc1cccc(NC(=S)NNC(=O)c2c([N+](=O)[O-])c(C)nn2C)c1,-8.1,81.6*,.,-9.0,7.4,5.9
Cc1noc(C)c1S(=O)(=O)Nc1ccc2c(c1)C(=O)N([C@@H](C)CO)C[C@H](C)[C@H](CN(C)C)OCCCC[C@H](C)O2,.,.,.,2.3,.,.
O=C(O)c1ccccc1CSc1nc2ccccc2o1,-1.4,75.2*,5.1,34.0,0.2,45.6
COc1ccc(NC(=O)c2cccc(OC(F)F)c2)cc1Cl,-8.1,0.3,.,57.3*,-3.5,51.8
COc1ccc(S(=O)(=O)Nc2ccc3c(c2)C(=O)N([C@H](C)CO)C[C@@H](C)[C@@H](CN(C)S(=O)(=O)c2c(C)noc2C)OCCCC[C@H](C)O3)cc1,.,.,.,10.7,.,.
C[C@H](CO)N1C[C@H](C)[C@@H](CN(C)S(=O)(=O)c2ccccc2)Oc2ccc(NS(=O)(=O)c3ccc(Cl)cc3)cc2CC1=O,.,.,.,3.2,.,.
O=C(C[C@H]1C[C@@H]2c3cc(NS(=O)(=O)c4ccccc4)ccc3O[C@@H]2[C@@H](CO)O1)NC1CCCC1,.,.,.,14.4,.,.
Cc1cc(C(F)(F)F)nn1CC(=O)NNC(=S)NCC(C)C,-4.5,45.4,.,-2.0,2.9,-1.5
O=C(Nc1scc(-c2ccc(F)cc2)c1C(=O)O)c1ccco1,0.4,-51.0,.,26.4,-1.4,16.7
CC(C)n1c(N2CCN(S(=O)(=O)c3cccc([N+](=O)[O-])c3)CC2)nc2ccccc21,-2.9,61.1*,0.3,-1.7,-1.7,-6.3
N#Cc1ccccc1OCC(=O)N1N=C(c2cccs2)CC1c1ccco1 (stereo not given),1.9,.,13.5,70.0*,14.0,26.5
CC(C)c1nnc(NC(=O)c2cc3ccccc3o2)s1,-2.1,1.5,26.9,22.7,0.3,107.6*
COCCn1c(C)cc(C(=O)CN2C(=O)NC3(CCCCCC3)C2=O)c1C,-9.0,.,?,?,-2.8,69.1
O=C(Nc1nc(-c2ccccn2)cs1)C1CC1,-7.1,-17.3,10.3,45.8*,-5.1,47.2
CC(C)NC(=O)Nc1ccc2c(c1)C(=O)N([C@H](C)CO)C[C@@H](C)[C@@H](CN(C)S(=O)(=O)c1cn(C)cn1)OCCCC[C@H](C)O2,.,.,.,-8.9,.,.
O=C(C[C@@H]1C[C@H]2c3cc(NC(=O)CC4CC4)ccc3O[C@H]2[C@H](CO)O1)NCCN1CCCCC1,.,.,.,0.0,.,.
CC1=NNC(=O)C1CCC(=O)N/N=C/c1ccc(Cl)cc1 (stereo not given),-5.6,27.8,-0.7,-2.2,-3.5,12.8
Cc1ccc(NC(=S)NCCc2ccccc2)nc1,-7.8,-126.9,8.2,.,-1.5,84.3*
C[C@H](CO)N1C[C@H](C)[C@@H](CN(C)Cc2cncnc2)Oc2ncc(-c3ccc(C#N)cc3)cc2C1=O,.,.,.,-6.2,.,.
O=C(CSc1ccccn1)Nc1ccc2c(c1)CCC2,-8.3,.,.,76.6*,1.3,109.6*
CCCOc1ccc(-c2nc(=S)[nH][nH]2)cc1,-1.1,95.4*,-0.3,27.7,-4.3,57.4
SMILES,A3G deaminase,PHOSPHO1 inh,Wnt bcat act,esBAF inh,A3A deaminase,MITF act
O=C(Nc1ccccc1)Nc1ccc(Br)c(Cl)c1,-6.4,1.9,-2.3,75.0*,-1.5,8.6
Cc1ccc(NC(=S)NC(=O)C2CC2)c(C)c1,-5.6,18.5,18.0,50.0*,-7.3,29.7
O=C(c1cc2c(ccc3ccccc32)o1)N1CCCCC1,-8.1,37.6,38.1*,-19.3,-3.5,31.5
O=C(O)COc1ccccc1/C=N/NC(=O)Cc1ccccc1,-7.7,24.7,3.0,12.5,-10.5,6.4
Cc1ccc(-c2csc(NC(=O)COC(=O)c3cccc(S(=O)(=O)N4CCOCC4)c3)n2)cc1,-4.3,25.5,45.1*,.,-3.2,.
Cc1cccc(C)c1OCc1cc(C(=O)N2CC3C[C@@H]4CC2C[C@H](C3)C4)no1,-3.3,-12.4,36.3*,82.2*,-3.8,114.6*
Cc1cccc(NC(=O)c2ccc(F)c(S(=O)(=O)N3CCC4(CC3)OCCO4)c2)c1,0.4,64.7*,-2.0,6.7,0.8,-0.1
Cc1ccc(/C(C#N)=C\c2ccc(N3CCOCC3)o2)cc1,15.5,62.4*,-11.4,16.7,0.9,46.5
CCOC(=O)CN1C(=O)S/C(=C/c2cc(C)n(-c3ccccn3)c2C)C1=O,0.7,19.3,.,44.7*,1.9,52.6
